# PubChem BioAssay (NCI)
# About 83,000 compounds went through this panel and 20% of them were active in at least one assay; those are over-represented in the sample as a whole.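 Compound tested at a single concentration for 48 hours in 96-well plates; a percent growth value below 10 was scored as active.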 Unmarked numbers belong to inactive results. Active and inactive are the calls of the source.
# Assays:
# Experiment in all cases: NCI-60 one-dose screen, 48 h (100 = growth as untreated, 0 = no growth, -100 = all killed)
# Conditions in all cases: 10 µM unless noted
# NCI-H23 lung = system: NCI-H23 lung
# NCI-H226 lung = system: NCI-H226 lung
# NCI-H322M lung = system: NCI-H322M lung
# HOP-62 NSCLC = system: HOP-62 NSCLC
# NCI-H460 lung = system: NCI-H460 lung
# HOP-92 NSCLC = system: HOP-92 NSCLC
# NCI-H522 lung = system: NCI-H522 lung
# A549/ATCC NSCLC = system: A549/ATCC NSCLC
# 786-0 renal = system: 786-0 renal
# COLO 205 colon = system: COLO 205 colon
# DU-145 prostate = system: DU-145 prostate
# K-562 leukemia = system: K-562 leukemia
# MALME-3M melanoma = system: MALME-3M melanoma
# MDA-MB-231 breast = system: MDA-MB-231 breast
# RXF 393 renal = system: RXF 393 renal
# SF-268 CNS = system: SF-268 CNS
# SF-295 CNS = system: SF-295 CNS
# SF-539 CNS = system: SF-539 CNS
# UACC-257 melanoma = system: UACC-257 melanoma
# M14 melanoma = system: M14 melanoma
Compound,growth (NCI-H23 lung),growth (NCI-H226 lung),growth (NCI-H322M lung),growth (HOP-62 NSCLC),growth (NCI-H460 lung),growth (HOP-92 NSCLC),growth (NCI-H522 lung),growth (A549/ATCC NSCLC),growth (786-0 renal),growth (COLO 205 colon),growth (DU-145 prostate),growth (K-562 leukemia),growth (MALME-3M melanoma),growth (MDA-MB-231 breast),growth (RXF 393 renal),growth (SF-268 CNS),growth (SF-295 CNS),growth (SF-539 CNS),growth (UACC-257 melanoma),growth (M14 melanoma)
O=Nc1ccc(NC(=O)Nc2ccc([N+](=O)[O-])cc2)cc1,87.5%,99.6%,103%,110%,91.5%,56.5%,78.8%,95.6%,86.5%,116%,113%,58.8%,102%,87%,119%,104%,98.1%,101%,104%,102%
COc1cc(C=Nc2oc(-c3ccccc3)c(-c3ccccc3)c2C#N)cc(CN2CCCC2)c1O,94.8%,93.7%,103%,94%,102%,85.6%,85.8%,94.4%,99.3%,114%,108%,94.4%,117%,95.7%,111%,96.4%,98.5%,95.1%,107%,100%
O=C(Nc1nc(Cl)nc(Nc2ccc(N3CCOCC3=O)cc2)n1)c1ccc(Cl)s1,88.1%,86.4%,97.8%,97.6%,99.9%,80.2%,81.1%,77.3%,108%,,104%,64.2%,88.3%,88.3%,91.3%,95.9%,92.7%,104%,72.2%,90.4%
COC(=O)c1sccc1-c1cc(O)c(C(=O)Nc2ccccc2)s1,83%,90.9%,93.3%,92.2%,104%,97.9%,90.9%,91.5%,106%,,99.1%,91.6%,84.5%,91.5%,115%,91.7%,99.4%,98.8%,91.6%,93.3%
CN(C)Cc1cc(C(C)(C)C)cc(Br)c1O,107%,101%,118%,110%,86.5%,87.5%,103%,109%,101%,,109%,106%,122%,113%,93.9%,104%,97.3%,88.6%,119%,101%
Cc1c2ncccc2nc2[nH]c3ccc(OCCN(C)C)cc3c12,28.1%,32.7%,13.2%,29.3%,5.49% (active),30.3%,22.9%,5.31% (active),25.2%,19.1%,22.2%,17%,29.3%,30.3%,35.3%,30.8%,32%,38.5%,46.1%,19.4%
CC1(/C=C/c2ccc(-c3ccccc3)cc2)CCn2cnc3ncnc(c32)N1O (configuration not stated),13%,17%,26.9%,19.6%,3.93% (active),52.3%,26%,15.6%,1.88% (active),28%,21.4%,14.9%,23.3%,53.9%,5.19% (active),16.6%,13.3%,1.19% (active),10.7%,-2.25% (active)
Nc1c(C(=O)Nc2cccc3ncccc23)sc2nc3c(cc12)CN(Cc1ccccc1)CC3,67.7%,77.2%,83%,73.1%,84.3%,74.1%,55.8%,90.3%,88.1%,112%,93.9%,34.8%,76.2%,75.3%,80.8%,84.6%,67.5%,88.7%,69.2%,90.1%
